The values that follow come from PubChem BioAssay AID1076 (NMMLSC, 2008).

Active and inactive are the calls of the source.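 The calls were made as follows: active = cell event count below 40, meaning activity score above 60 where score is 100 minus count; inactive = the rest.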

One test in a line: cytotoxicity in LNCaP prostate cells – cell-based, cell event count, single point, cytotoxicity control for prostate differentiation activator project, confirmation (AID 1076).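 Also: counts scatter-gated live cells after medium removal discards detached dead cells.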 The following applies: LNCaP cell loss, flow cytometry event count, 4 d; at 100 µM; stronger effect = lower value. (In general: In flow cytometry, cells or beads pass a laser one at a time.)
On to `CC1CCCCN1CCNC(=O)c1ccc2c(=O)n(CCc3ccccc3)c(=O)[nH]c2c1` (stereo unspecified), for which the cell event count was 168 (inactive).

On to `CCOc1ccc(-c2cc(C(=O)NCCCN3CCN(CC)CC3)c3ccccc3n2)cc1`, for which the cell event count was 39 (inactive).

As for `Cc1oc(-c2ccc(Cl)cc2)nc1CN1CCC(C(=O)NCc2ccco2)CC1`, the cell event count was 178 (inactive).

With `COc1ccc(N2CCN(c3oc(COc4ccccc4Cl)nc3C#N)CC2)cc1`, the cell event count is 214 (inactive).

Take `COc1ccc(N2CCN(CCCNC(=O)C3(S(=O)(=O)c4ccc(Cl)cc4)CC3)CC2)cc1`: the cell event count was 93 (inactive).

As to `COc1ccc(CC(=O)Nc2ccc(-c3nnc(-c4ccc(C)cc4)o3)cc2)cc1`, the cell event count was 24 (inactive).

On to `CCc1ccc(-c2nc(CN3CCC(C(=O)NCc4ccco4)CC3)c(C)o2)cc1`, for which the cell event count is 25 (inactive).

Regarding `COc1cc2nc(N3CCN(C(=O)C4COc5ccccc5O4)CC3)nc(N)c2cc1OC` (stereo unspecified), the cell event count was 5 (inactive).

In the case of `CCN(CCNC(=O)C1CCN(Cc2nc(-c3cccc(Cl)c3)oc2C)CC1)c1ccccc1`, the cell event count was 3 (active).

With `Cc1cc(NC(=O)CSc2nnc(C3CC3)n2C)no1`, the cell event count is 198 (inactive).

For `Cc1nn(Cc2ccc(F)cc2)c(C)c1NC(=O)c1cc(-c2ccc3c(c2)OCO3)on1`, the cell event count was 105 (inactive).

For `O=C(CCN1C(=O)COc2ccccc21)NCCCN1CCN(c2ccccc2F)CC1`, the cell event count is 186 (inactive).

As to `COC(=O)c1ccccc1S(=O)(=O)N(Cc1cc2cc3c(cc2[nH]c1=O)OCO3)C1CCCCC1`, the cell event count is 8 (inactive).

As for `Cc1cc(C)nc(N2CCC(C(=O)Nc3ccc(Oc4ccccc4)cc3)CC2)n1`, the cell event count was 145 (inactive).

Regarding `COc1ccccc1N1CCN(Cc2cc(Br)c(O)c3ncccc23)CC1`, the cell event count was 17 (active).

In the case of `Cc1cc(=O)n2nc(N3CCCC(C(=O)NCc4ccco4)C3)sc2n1` (stereo unspecified), the cell event count is 325 (inactive).

On to `CCS(=O)(=O)N1CCC(C(=O)NCCCN2CCN(c3ccccc3F)CC2)CC1`, for which the cell event count is 135 (inactive).

`CCOc1ccc(-n2cc(C(=O)N3CCC(C)CC3)c3cc(OC)c(OC)cc3c2=O)cc1`: the cell event count is 202 (inactive).

Consider `Cn1c(=O)cc(SCC(=O)NCCCN2CCN(c3ccccc3F)CC2)c2ccccc21`, for which the cell event count was 166 (inactive).

`CCN(CC)CCCNC(=O)c1cc(-c2cccc(Cl)c2)on1`: the cell event count is 170 (inactive).

On to `CCOC(=O)C1=C(O)CCn2c1nc1ccccc12`, for which the cell event count was 206 (inactive).

For `Cn1c(C(=O)NCCC2=CCCCC2)cc2c(=O)n3ccccc3nc21`, the cell event count was 191 (inactive).

In the case of `CN(CCNC(=O)C1CC(=O)N(c2ccc(F)c(Cl)c2)C1)Cc1ccccc1` (stereo unspecified), the cell event count was 79 (inactive).

In the case of `O=C(CCCCCn1c(=O)[nH]c2ccccc2c1=O)NCCCN1CCN(c2ccccc2F)CC1`, the cell event count was 18 (inactive).

For `COCCn1cc(C(=O)N2CCCC(C)C2)c2c3ccccc3n(C)c2c1=O` (stereo unspecified), the cell event count is 180 (inactive).

As to `O=C(Nc1ccc2oc(Cc3ccc(Cl)cc3)nc2c1)c1cccnc1`, the cell event count is 17 (inactive).

With `Cc1cccc(OCCn2c(=O)n(C)c3ccccc32)c1`, the cell event count is 15 (inactive).

With `CCn1c(=O)cc(SCC(=O)NCCN2CCN(Cc3ccccc3)CC2)c2ccccc21`, the cell event count was 228 (inactive).

With `C=CCn1c(=N)n(CC(O)COc2ccc(OC)cc2)c2ccccc21` (stereo unspecified), the cell event count was 37 (inactive).

Take `C=CCn1cc(C(=O)N2CCN(C)CC2)c(=O)c2cc(S(=O)(=O)N3CCCC3)ccc21`: the cell event count was 168 (inactive).

Consider `N#C/C(=C\c1ccc(O)c(O)c1)C(=O)NCCCc1ccccc1`, for which the cell event count is 38 (inactive).

Turning to `CCOc1cccc(-c2nnc3n2N=C(c2cc(OC)ccc2OC)CS3)c1`, the cell event count is 3 (inactive).

With `CC(C)n1c(=S)[nH]c2c1c(=O)[nH]c(=O)n2C`, the cell event count is 221 (inactive).

With `Cc1cc(N2C(=O)C3C4C=CC(C4)C3C2=O)ccc1Br` (stereo unspecified), the cell event count was 272 (inactive).

Turning to `Cn1nc(-c2ccc(Cl)cc2)c2cc(C(=O)NCCCN3CCCC3)sc21`, the cell event count is 19 (inactive).

For `Cc1oc(-c2cccc(Cl)c2)nc1CN1CCCC(C(=O)NCCCN2CCOCC2)C1` (stereo unspecified), the cell event count is 22 (inactive).

Take `Cc1onc(-c2ccccc2Cl)c1C(=O)N(C)C1CCCCC1`: the cell event count is 25 (inactive).

On to `CS(=O)(=O)c1nc(-c2cccs2)cc(C(F)(F)F)n1`, for which the cell event count was 53 (inactive).

Still in this test, the particulars now being: LNCaP cell loss, flow cytometry event count, 4 d; event count; at 10 µM; stronger effect = lower value.
`CC1CCCCN1CCNC(=O)c1ccc2c(=O)n(CCc3ccccc3)c(=O)[nH]c2c1` (stereo unspecified) yielded a cell event count of 184.

Consider `CCOc1ccc(-c2cc(C(=O)NCCCN3CCN(CC)CC3)c3ccccc3n2)cc1`, for which the cell event count turned out to be 156.

Consider `Cc1oc(-c2ccc(Cl)cc2)nc1CN1CCC(C(=O)NCc2ccco2)CC1`, for which the cell event count was determined as 174.

For the molecule `COc1ccc(N2CCN(c3oc(COc4ccccc4Cl)nc3C#N)CC2)cc1`, the cell event count turned out to be 172.

`COc1ccc(N2CCN(CCCNC(=O)C3(S(=O)(=O)c4ccc(Cl)cc4)CC3)CC2)cc1`: the cell event count stood at 136.

The molecule `COc1ccc(CC(=O)Nc2ccc(-c3nnc(-c4ccc(C)cc4)o3)cc2)cc1` displayed a cell event count of 112.

In the case of `CCc1ccc(-c2nc(CN3CCC(C(=O)NCc4ccco4)CC3)c(C)o2)cc1`, the cell event count is 172.

`COc1cc2nc(N3CCN(C(=O)C4COc5ccccc5O4)CC3)nc(N)c2cc1OC` (stereo unspecified): the cell event count is 124.

Molecule `CCN(CCNC(=O)C1CCN(Cc2nc(-c3cccc(Cl)c3)oc2C)CC1)c1ccccc1` registered a cell event count of 83.

`Cc1cc(NC(=O)CSc2nnc(C3CC3)n2C)no1` showed a cell event count of 100.

Molecule `Cc1nn(Cc2ccc(F)cc2)c(C)c1NC(=O)c1cc(-c2ccc3c(c2)OCO3)on1` came in with a cell event count of 276.

`O=C(CCN1C(=O)COc2ccccc21)NCCCN1CCN(c2ccccc2F)CC1` had a cell event count of 204.

On to `COC(=O)c1ccccc1S(=O)(=O)N(Cc1cc2cc3c(cc2[nH]c1=O)OCO3)C1CCCCC1`, for which the cell event count turned out to be 103.

With `Cc1cc(C)nc(N2CCC(C(=O)Nc3ccc(Oc4ccccc4)cc3)CC2)n1`, the cell event count turned out to be 398.

In the case of `COc1ccccc1N1CCN(Cc2cc(Br)c(O)c3ncccc23)CC1`, the cell event count is 35.5.

`Cc1cc(=O)n2nc(N3CCCC(C(=O)NCc4ccco4)C3)sc2n1` (stereo unspecified) registered a cell event count of 102.

In the case of `CCS(=O)(=O)N1CCC(C(=O)NCCCN2CCN(c3ccccc3F)CC2)CC1`, the cell event count came out at 70.5.

With `CCOc1ccc(-n2cc(C(=O)N3CCC(C)CC3)c3cc(OC)c(OC)cc3c2=O)cc1`, the cell event count is 251.

On to `Cn1c(=O)cc(SCC(=O)NCCCN2CCN(c3ccccc3F)CC2)c2ccccc21`, for which the cell event count was 210.

Molecule `CCN(CC)CCCNC(=O)c1cc(-c2cccc(Cl)c2)on1` displayed a cell event count of 376.

With `CCOC(=O)C1=C(O)CCn2c1nc1ccccc12`, the cell event count worked out at 257.

In the case of `Cn1c(C(=O)NCCC2=CCCCC2)cc2c(=O)n3ccccc3nc21`, the cell event count was 132.

Molecule `CN(CCNC(=O)C1CC(=O)N(c2ccc(F)c(Cl)c2)C1)Cc1ccccc1` (stereo unspecified) showed a cell event count of 202.

As to `O=C(CCCCCn1c(=O)[nH]c2ccccc2c1=O)NCCCN1CCN(c2ccccc2F)CC1`, the cell event count is 336.

As to `COCCn1cc(C(=O)N2CCCC(C)C2)c2c3ccccc3n(C)c2c1=O` (stereo unspecified), the cell event count was found to be 176.

As for `O=C(Nc1ccc2oc(Cc3ccc(Cl)cc3)nc2c1)c1cccnc1`, the cell event count was 96.

In turn, `Cc1cccc(OCCn2c(=O)n(C)c3ccccc32)c1` showed a cell event count of 136.

The molecule `CCn1c(=O)cc(SCC(=O)NCCN2CCN(Cc3ccccc3)CC2)c2ccccc21` returned a cell event count of 356.

Consider `C=CCn1c(=N)n(CC(O)COc2ccc(OC)cc2)c2ccccc21` (stereo unspecified), for which the cell event count was 126.

For the molecule `C=CCn1cc(C(=O)N2CCN(C)CC2)c(=O)c2cc(S(=O)(=O)N3CCCC3)ccc21`, the cell event count came to 118.

Regarding `N#C/C(=C\c1ccc(O)c(O)c1)C(=O)NCCCc1ccccc1`, the cell event count came to 99.

For the molecule `CCOc1cccc(-c2nnc3n2N=C(c2cc(OC)ccc2OC)CS3)c1`, the cell event count was determined as 136.

The molecule `CC(C)n1c(=S)[nH]c2c1c(=O)[nH]c(=O)n2C` had a cell event count of 146.

`Cc1cc(N2C(=O)C3C4C=CC(C4)C3C2=O)ccc1Br` (stereo unspecified) showed a cell event count of 69.5.

Take `Cn1nc(-c2ccc(Cl)cc2)c2cc(C(=O)NCCCN3CCCC3)sc21`: the cell event count was 104.

In turn, `Cc1oc(-c2cccc(Cl)c2)nc1CN1CCCC(C(=O)NCCCN2CCOCC2)C1` (stereo unspecified) gave a cell event count of 220.

For the molecule `Cc1onc(-c2ccccc2Cl)c1C(=O)N(C)C1CCCCC1`, the cell event count came to 188.

The molecule `CS(=O)(=O)c1nc(-c2cccs2)cc(C(F)(F)F)n1` registered a cell event count of 61.
